# Screening data: PubChem BioAssay, National Center for Advancing Translational Sciences (NCATS)
# A549 viability: kills or reduces viability of A549 cells in Nrf2 counter-screen; 0.16% of 390,000 active; AID 504648; A549 ARE-Fluc cells, CellTiter-Fluor viability, 18-24 h; Potency, µM (doses to about 46 µM), inactives show top-dose activity change, negative = cytotoxicity, most hits filed as inhibitors; further: on the % scale 0 is the no-effect control and ±100 the full control effect
#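 A549 ARE_Fluc cells in 5% FBS OPTI-MEM were exposed to compounds in concentration-response for 18-24 h at 37 deg C. Viability was read by CellTiter-Fluor fluorescence (Ex 405/Em 525) after 30 min, before the luciferase read.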
# Rango dissoc inh: prevents RanGTP from dissociating the Rango-importin beta complex; Biochemical FRET Rango-importin beta, RanGTP-induced dissociation; O95149+P62826; AID 540253; Potency, µM (top dose mostly 46.1 µM), for the others: at the top dose activity change, negative = inhibition; 0.071% of 340,000 active; calls by dose curve; further: % of control where 0% means no effect; nearly all actives have a fitted effect of over 45% in size
#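 Compounds sat 5 min at room temperature with 0.1 uM Rango biosensor plus 0.25 uM importin beta, then FRET pre-read. RanGTP-RCC1 (0.6 uM Ran, 2mM GTP, 0.2 uM RCC1) added for 45 min, and the CFP/YFP post-read measured blocked complex dissociation.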
# Nrf2 inh: blocks Nrf2 signaling. A549 ARE-Fluc reporter, luciferase luminescence, 18-24 h. Potency, µM (series often up to 46 µM), for the others: at the top dose activity change, negative = inhibition, hits mostly inhibitors. 2.1% of 360,000 active; further: on the % scale 0 is the no-effect control and ±100 the full control effect; nearly all actives have a fitted effect of over 60% in size
#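 Two sequential reads on A549 ARE_Fluc cells exposed to compound for 18-24 h: a CellTiter-Fluor fluorescence read for viability, then a luciferase luminescence read for Nrf2/ARE activity.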
# Rango-impB inh: prevents formation of the Rango-importin beta complex; AID 540263; 0.031% of 340,000 active; Potency, µM (titrated, usually from 92.2 µM), inactives show top-dose inhibition of complex formation; Rango CFP/YFP FRET sensor + importin beta, 45 min; Q14974; calls by dose curve;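 further: 0% = DMSO wells and 100% = buffer wells lacking importin beta; nearly all actives have a fitted effect of over 15% in size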
# Target sequence (Q14974 whole entry, looked up): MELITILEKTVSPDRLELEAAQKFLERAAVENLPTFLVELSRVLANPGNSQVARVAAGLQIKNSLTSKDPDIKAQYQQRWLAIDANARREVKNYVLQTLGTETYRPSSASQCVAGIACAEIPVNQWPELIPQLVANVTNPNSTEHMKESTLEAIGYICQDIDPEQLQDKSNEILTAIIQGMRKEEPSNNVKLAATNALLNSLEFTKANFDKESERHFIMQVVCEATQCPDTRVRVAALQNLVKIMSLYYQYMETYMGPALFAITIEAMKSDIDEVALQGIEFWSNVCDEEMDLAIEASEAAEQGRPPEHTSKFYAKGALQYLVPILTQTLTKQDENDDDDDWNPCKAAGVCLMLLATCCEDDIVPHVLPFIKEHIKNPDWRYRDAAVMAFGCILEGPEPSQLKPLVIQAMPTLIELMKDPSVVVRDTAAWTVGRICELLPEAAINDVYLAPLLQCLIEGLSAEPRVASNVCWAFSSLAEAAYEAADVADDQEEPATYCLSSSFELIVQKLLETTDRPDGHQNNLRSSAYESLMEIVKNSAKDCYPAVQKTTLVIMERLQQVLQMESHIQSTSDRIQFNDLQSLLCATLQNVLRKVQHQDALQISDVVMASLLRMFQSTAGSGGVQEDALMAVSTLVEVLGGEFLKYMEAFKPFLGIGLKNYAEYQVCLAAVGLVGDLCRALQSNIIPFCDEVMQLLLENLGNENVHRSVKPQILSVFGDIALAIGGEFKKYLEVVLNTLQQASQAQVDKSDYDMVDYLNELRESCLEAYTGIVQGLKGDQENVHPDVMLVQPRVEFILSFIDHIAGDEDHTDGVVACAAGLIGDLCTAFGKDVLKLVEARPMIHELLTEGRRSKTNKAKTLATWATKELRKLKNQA
#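 FRET biosensor Rango (snurportin 1 IBB between N-terminal EYFP and C-terminal Cerulean), 50 nM in PBS/1 mM DTT/0.02% Tween-20/0.1% BSA, preincubated 5 min RT with compound; 0.125 microM importin beta added, 45 min RT, CFP/YFP FRET ratio read.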
# Nrf2 activator: activates Nrf2 signaling; AREc32 ARE-luciferase reporter (MCF7-derived line), luminescence, 24 h; 0.31% of 410,000 active; AID 624171; Potency, µM (titrated, usually from 46.1 µM), for inactives: at the top dose activation, actives largely listed as activators; further: % of control where 0% means no effect; nearly all actives have a fitted effect of over 65% in size
#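 Nrf2 activation is followed as ARE-luciferase induction in the AREc32 line after one day of compound treatment; luminescence is read with Steady-Glo.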
# * hit, by the source's call; ? = inconclusive; · = no result given; [ ] = another dose, or the depositor's remark. Rows were chosen to be rich in hits. Some 2.3% of all compounds tested hit in one or more screens of this group. Unless noted, the call rests on the fitted dose curve; in most records, active means well fitted curve in the direction sought with a large enough effect; inconclusive means small, poorly fitted or top-dose-only effect, or another doubt; inactive means no such curve, though single readings can be large; an effect the other way counts as inactive or inconclusive. Potency means the concentration at half of the fitted maximal effect.
SMILES,A549 viability,Rango dissoc inh,Nrf2 inh,Rango-impB inh,Nrf2 activator
CCC(C)(C)c1ccc(Oc2ccc(N)cc2)cc1,-20%,27%,5.8µM*,2%,-2%
COc1ccccc1NC(=O)CCSc1nnc(-c2ccncc2)o1,2%,10%,-16%,-4%,0%
O=C(Nc1ccc(F)cc1)c1cc(S(=O)(=O)N2CCOCC2)cs1,-7%,17%,-2%,4%,0%
O=c1cc(-c2ccc(F)cc2)oc2ccccc12,1%,-14%,11%,-3%,11µM*
O=C1CN(C(=O)c2ccccc2C(F)(F)F)C(c2ccccc2)c2cc(F)ccc2N1 (centres undefined),1%,·,-8%[9.27 µM],·,4%
COC(=O)c1c(C(=O)OC)c(-c2ccc(Cl)c(Cl)c2)n2c1CCC2,-3%[1.84 µM],-4%,18µM*,1%,1%
CCNC(=O)c1cccc(NC(=O)c2cc(C3CC3)nc3c2cnn3C(C)C)c1,-11%,-5%,18µM*,-4%,0%
CCN1C(C(=O)c2ccccc2)=C(OC(=O)COc2ccc(C)cc2)c2ccccc2S1(=O)=O,?,·,23µM*,·,-1%
Cc1cccc(NC(=O)Nc2ccc(Oc3c(F)c(F)c(F)c(F)c3F)cc2)c1,-4%,-1%,4%,0%,-1%
O=C(NCc1cc(Cl)cc(Cl)c1)c1csc([C@@H]2C[C@H](O)[C@@H](CO)O2)n1,·,·,·,·,3%
O=C(Nc1cccc(S(=O)(=O)NC2=NCCC2)c1)c1ccccc1,0%,-2%,-20%,0%,-1%
Cc1ccc(CNC(=O)c2ccc(Cn3c(=O)c4ccccc4n(CC(=O)Nc4ccc(C)cc4)c3=O)cc2)cc1,-4%,·,-8%,·,0%
O=C(C1CCC1)N1CCc2cc(S(=O)(=O)Nc3ccc4c(c3)OCO4)ccc21,-8%,18%,10µM*,0%,0%
O=C(CCN1C(=O)/C(=C/c2ccccc2Cl)SC1=S)Nc1ccccn1,4%,2%,16%,?,4%
CN(C(=O)c1cccc(NC(=O)Cc2ccc(NC(=O)C3CCCN(C(=O)CCc4ccccc4)C3)cc2)c1)C1CCCC1 (centres undefined),?,6%,21µM*,4%,4%
Cc1nc(Oc2ccc(F)cc2Cl)c2oc3ccccc3c2n1,1%,·,·,·,1%
CC(C)(C)C(=O)N(Cc1ccc(Cl)cc1)c1cnccn1,-1%,-5%,18µM*,2%,0%
CN1c2cc(Cl)ccc2-c2nc(SCC(=O)Nc3ccc(F)cc3F)ncc2S1(=O)=O,-17%,·,16µM*,·,-1%
Cc1c(C(=O)Nc2ccc(OC(F)(F)F)cc2)sc2nc3n(c(=O)c12)CCC3,-17%,-10%,10µM*,-1%,3%
CN(Cc1ccc(C(C)(C)C)cc1)C(=O)C1CCN(C(=O)Nc2ccccc2)CC1,-16%,37%,21µM*,1%,2%
O=C1C=C(C#Cc2ccccc2)C[C@@H](c2ccc(F)cc2)C1,·,·,·,·,8.9µM*
O=S(=O)(Nc1cccc2cccnc12)c1ccc(S(=O)(=O)N2CCCC2)cc1,-10%,28%,5.2µM*,0%,?
COc1ccc(S(=O)(=O)n2ccnc2)cc1C(C)(C)C,2%,·,2%,·,-1%
O=C(OCn1ncc(Cl)c(Cl)c1=O)c1ccc(C(F)(F)F)cc1,-16%,-11%,3%,3%,10µM*
Cc1csc2c(N3CCN(C(=O)Nc4ccc(OC(F)(F)F)cc4)CC3)ncnc12,-19%,42%,21µM*,0%,0%
SMILES,A549 viability,Rango dissoc inh,Nrf2 inh,Rango-impB inh,Nrf2 activator
Cc1ccc(/C=C2\SC(=S)N(CCCC(=O)NNC(=O)c3ccccc3O)C2=O)cc1,-3%,15%,10µM*,6%,-3%
CCOC(=O)c1c(C)[nH]c(C(=O)C(C)Cl)c1C (centres undefined),-2%,13%,-11%,1%,18µM*
COc1ccccc1CNC(=O)CCCc1nnc2n(C)c(=O)c3sccc3n12,11%,-14%,?,-3%,0%
CN1CCN(C(=O)c2ccc(-c3ccc(F)c(F)c3)c3ccoc23)CC1,·,·,·,·,0%
Cc1cc(C)nc(NC(=O)/C=C/c2ccccc2Cl)c1,-2%,?,5%,0%,?
COc1ccc(S(=O)(=O)N(C(=O)c2ccncc2)c2ccc3oc4c(c3c2)CCCC4)cc1,?,-16%,?,-3%,1%
COc1ccc(CNC(=O)c2cccc(S(=O)(=O)N3CCN(c4ccc(F)cc4)CC3)c2)cc1,-8%,-2%,?,1%,0%
CCc1ccccc1N1CC(c2nc3ccccc3n2CCC2CCCCC2)CC1=O (centres undefined),?,·,?,·,-5%
CN(C)c1cc[n+](CC(=O)Nc2ccc(Cl)cc2)cc1,2%,1%,6.5µM*,-3%,0%
O=[N+]([O-])c1ccc(O)c(/C=N/Nc2ccccn2)c1,15µM*,-7%,?,1%,5%
O=C(CSc1nnc(-c2ccc(Br)cc2)n1-c1ccccc1)c1ccccc1,2%,·,·,·,1%
Cc1cccc(S(=O)(=O)c2c(N)n(Cc3ccco3)c3nc4ccccc4nc23)c1,-19%,?,?,?,0%
Cn1c(=O)n(Cc2ccccc2)c(=O)c2c1nc1n2CCCN1Cc1ccccc1,0%,-9%,·,-2%,0%
c1ccc(-c2nc(-c3ccc(-c4ccon4)s3)no2)cc1,11%,4%,?,3%,10%
Cc1nc(N2CCCCC2)sc1C(=O)c1ccc(SCCO)c([N+](=O)[O-])c1,?,2%,21µM*,?,4%
O=C(NCc1ccccc1Cl)C1CCN(S(=O)(=O)Cc2ccccc2)CC1,8%,·,11%,·,-1%
CCCCc1cc(=O)oc2cc(OCC(=O)Nc3ccccn3)ccc12,-6%,-13%,-9%,0%,13µM*
CCSC1=NC(C)(C)C=C(/C=C/c2ccc(Cl)cc2Cl)N1,11%,-10%,·,0%,?
Cc1cc(C)cc(NC(=O)Nc2ccc3c(c2)N(C)C(=O)CS3)c1,12%,-7%,?,4%,3%
N#Cc1nc(N2CCCCC2)nc(N2CCOCC2)n1,-7%,0%,?,0%,0%
Cc1cccc(Cn2c(SCc3ccc(C(=O)NC4CCCC4)cc3)nc3ccncc32)c1,-6%,·,21µM*,·,1%
Cc1ccc(CNC(=O)CN(c2ccc(C(C)C)cc2)S(=O)(=O)c2c(C)n[nH]c2C)cc1,?,·,23µM*,·,0%
CN(C)c1ccc(/C=C/c2ccc3ccccc3[n+]2C)cc1,23µM*,1%,15µM*,1%,-2%
Cc1cccc(C)c1NC(=O)Cn1nc(-c2ccc(Cl)s2)ccc1=O,0%,-9%,1%,4%,4%
